According to PubChem BioAssay (NCI):
The panel holds about 83,000 compounds, 20% with a hit somewhere; the sample as a whole holds those more often.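 Results are percent growth after 48 hours of single-concentration exposure. 100 means growth as in untreated cells, lower positive values show inhibition; negative values down to -100 show cell death.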 Values without a mark were called inactive. Calls of active or inactive are those of the source. How the source made its calls: active means growth percent below 10; inactive means the rest.

system: MDA-MB-468 breast; assay: NCI-60 one-dose screen, 48 h (100 = growth as untreated, 0 = no growth, -100 = all killed); settings: 10 µM unless noted

| Compound | growth |
| --- | --- |
| COc1cc(/C=C\c2cc(/C=C\c3ccc(O)c(OC)c3)n(C(=O)CNc3ccccc3OC)n2)ccc1O | 95.8% |
| COc1ccc2c(c1)CC[C@@H]1[C@@H]2CC[C@]2(C)[C@@H](O)C(=O)C[C@@H]12 | 109% |
| COc1cc(/C=C/c2cc(/C=C/c3ccc(O)c(OC)c3)[nH]c(=O)n2)ccc1O | 6.34% (active) |
